# Screens: PubChem BioAssay, National Center for Advancing Translational Sciences (NCATS)
# Shown are actives, neighbours in structure and some others; about 6% of the full set was active somewhere.
# Tau fluor counter: counter-screen for tau fibril formation inhibitors; tau K18 P301L Alexa594 fluorescence, heparin fibrillization; Potency, µM (highest dose often 57.7 µM), for inactives: at the highest dose activity change, negative = decrease; 0.93% of 280,000 active; AID 1463; also: nearly all actives have a fitted effect of over 55% in size
#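 Human K18 P301L tau (15 uM unlabeled plus 0.24 uM Alexa 594-labeled, final) in 100 mM sodium acetate pH 7 was mixed with compound and 20 uM heparin and incubated 6 hr at 37 C.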
# PLK1 PBD block: inhibitors of human PLK1 polo-box domain binding; P53350; Plk1 PBD binding of FITC phosphopeptide, fluorescence polarization; Potency, µM, without a hit: max response, negative = inhibition, most hits filed as inhibitors; 2.8% of 360,000 active; AID 720504; also: series mostly up to about 57 µM; nearly all actives have a fitted effect of over 65% in size
# Tau ThT inhib: tau fibrillization inhibition (ThT binding); recombinant tau K18 P301L, heparin-induced fibrillization, ThT fluorescence; Potency, µM (series often up to 57.4 µM), without a hit: at the highest dose activity, negative = inhibition, usual class: inhibitors; 2.1% of 270,000 active; AID 1460; also: nearly all actives have a fitted effect of over 55% in size
#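 ThT emission at 510 nm, taken 1 hr after adding 30 uM dye, quantifies aggregates formed when 20 uM heparin acts on human tau K18 P301L for 6 hr at 37 C.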
# Tau FP inhib: tau fibrillization inhibition (FP). P10636. K18 P301L tau heparin fibrillization, Alexa594 FP, 6 h. Potency, µM (top dose mostly 57.7 µM), without a hit: at the highest dose activity, negative = inhibition, hits mostly inhibitors. 0.39% of 280,000 active. AID 1468; also: nearly all actives have a fitted effect of over 55% in size
#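 Human K18 P301L fragment (15 uM unlabeled plus 0.24 uM Alexa 594-labeled) in 100 mM sodium acetate pH 7 with compound, aggregation induced by 20 uM heparin for 6 hr at 37 C. ThT (30 uM) added for 1 hr, then Alexa 594 FP read.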
# VDR inhibitor: vitamin D3 receptor (human) inhibition. Potency, µM, without a hit: max response, negative = inhibition, most hits filed as inhibitors. P11473. VDR-SRC2-3 peptide fluorescence polarization, 2 h. 0.93% of 400,000 active
# Target sequence (P11473 whole entry, looked up): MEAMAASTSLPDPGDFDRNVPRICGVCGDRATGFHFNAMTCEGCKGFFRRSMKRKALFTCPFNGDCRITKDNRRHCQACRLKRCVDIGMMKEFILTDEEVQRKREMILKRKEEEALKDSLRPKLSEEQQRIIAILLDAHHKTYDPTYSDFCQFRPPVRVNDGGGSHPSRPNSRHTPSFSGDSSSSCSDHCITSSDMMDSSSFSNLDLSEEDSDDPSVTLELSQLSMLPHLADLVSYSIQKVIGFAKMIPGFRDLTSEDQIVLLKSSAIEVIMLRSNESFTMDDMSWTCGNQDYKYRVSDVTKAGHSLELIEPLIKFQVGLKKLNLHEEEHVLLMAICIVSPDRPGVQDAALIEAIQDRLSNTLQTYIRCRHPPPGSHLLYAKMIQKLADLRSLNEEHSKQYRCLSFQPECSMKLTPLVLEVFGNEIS
#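 The screen uses fluorescence polarization to detect compounds that interfere with recruitment of the SRC2-3 coactivator peptide to VDR; plates are read after 2 h at room temperature.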
# Sfp PPTase inh: inhibitors of Bacillus subtilis Sfp phosphopantetheinyl transferase; Biochemical Sfp PPTase activity, qHTS; Potency, µM, for the others: largest response in the series, negative = inhibition, most hits filed as inhibitors; 3.5% of 310,000 active; Q9F4F7;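 also: the enzyme is Sfp with the accession as filed and its product quenches rhodamine fluorescence; 0% = enzyme reaction without inhibitor and -100% = no enzyme wells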
#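 Compounds were incubated with enzyme (final 15 nM) for 15 min at room temperature before substrate addition started the reaction. Fluorescence at 525 nm excitation, 598 nm emission was recorded immediately and after 30 minutes.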
# The depositor's hits bear a star; ? = inconclusive; . = not tested or not shown; [ ] = dose if it differs, or a comment. Calls follow the shape of the dose curve; as a rule, active = well fitted curve in the direction sought with a large enough effect; inconclusive = small, poorly fitted or top-dose-only effect, or another doubt; inactive = no such curve, though single readings can be large; an effect the other way counts as inactive or inconclusive. Unless noted, % is scaled to controls: 0 for no effect and ±100 for the full control effect; potency is read from the fitted curve at half-maximal effect.
SMILES,Tau fluor counter,PLK1 PBD block,Tau ThT inhib,Tau FP inhib,VDR inhibitor,Sfp PPTase inh
CCCCOc1ccc(C(=O)NNC(=O)C2C3C=CC(C3)C2C(=O)O)cc1 (centres undefined),.,-9.0%,.,.,-2.3%,44.7µM*
Nc1ccc(N=Nc2ccc(O)cc2)c(N)n1,.,15.6%,.,.,3.2%,.
C/C=C\C(=O)Nc1cccc(C2=NOC3(C2)C[C@H](C(N)=O)N(C(=O)/C=C/CC)C3)c1 (some centres undefined),21.4%,7.2%,11.4%,5.5%,6.9%,2.9%
O=C(N/N=C/c1ccc([N+](=O)[O-])o1)c1ccc2c(c1)OCO2,.,-6.7%,.,.,1.8%,14.4%
CCSC1=N/C(=C\c2ccc(C)s2)C(=O)S1,-29.0%,-6.2%,?,-8.7%,-5.5%,?
COc1cc([N+](=O)[O-])ccc1-c1ccc(C(=O)Nc2ccc(NC(C)=O)cc2)o1,?,-20.6%,5.01µM*,-5.8%,-5.6%,10µM*
COc1ccc(/C=C/C=N/NC(=O)COc2ccc(OC)cc2)cc1,-14.0%,-13.1%,?,-1.4%,-2.9%,3.5%
CC(NCc1ccc(F)cc1)C(=O)NC1CCCCC1 (centres undefined),-21.4%,-23.2%,31.6µM*,-20.2%,16.1%,0.6%
COc1ccc(NC(=S)NCCc2ccccc2OC)c(OC)c1,-19.2%,-14.7%,-14.1%,2.4%,3.5%,89.1µM*
CCCN1C(C(=O)c2ccccc2)=C(OC(=O)COc2ccc(C)cc2)c2ccccc2S1(=O)=O,-4.2%,.,?,?,6.0%,.
O=C(Nc1ccc(Cl)c(Cl)c1)Nc1cc(S(=O)(=O)N2CCOCC2)ccc1N1CCCC1,7.94µM*[quencher],16.8µM*,5.1%,?,-10.8%,4.2%
CCOC(=O)CNc1nnc(SCC(=O)OCC)[nH]c1=O,-16.2%,?,?,?,39.8µM*,-28.4%
CC(=O)c1ccc(N2CCN(C(=O)c3cc(S(=O)(=O)N4CCCCCC4)cn3C)CC2)cc1,-5.7%,.,-3.7%,0.6%,7.9%,.
O=[N+]([O-])c1ccc2c(c1)ncn2-c1ccccc1,-14.8%,-4.0%,-12.2%,-5.1%,4.8%,-6.1%
O=S(=O)(c1cccc(C(F)(F)F)c1)N1CCC(c2cc(-c3cccc4ccccc34)n[nH]2)CC1,-18.7%,18.9µM*,-0.2%,-0.5%,?,11.6%
COC1=CC(=NCl)C=CC1=NCl,.,13.4µM*,.,.,.,.
Cc1cccc(NC(=O)N2CCC3(CC2)Oc2ccccc2C(=O)N3Cc2ccccc2F)c1C,1.8%,.,-0.7%,-3.0%,-1.6%,.
CN(C(=O)c1ccc(Cl)cc1)c1ccc(OCC(=O)Nc2cc(C(=O)O)ccc2Cl)cc1,.,-2.9%,.,.,0.6%,.
CCC(C(=O)OCC(=O)NC(=O)c1ccccc1OC)c1ccccc1 (centres undefined),.,2.4%,.,.,18.1%,.
COCc1ccc(C(=O)N2CCCC(C(=O)c3ccc(SC)cc3)C2)s1 (centres undefined),.,-10.9%,.,.,-10.3%,2.4%
S=C(Nc1ccccc1)Nc1ccc(OCc2ccc(Cl)cc2Cl)cc1,14.1µM*[quencher],-19.1%,?,-1.3%,-23.8%,-8.1%
COc1ccc(N/C=C\C(=O)c2ccc3c(c2)OCO3)cc1OC,?,1.2%,2.82µM*,0.6%,-8.2%,-9.3%
COc1ccc(-c2cc(C(F)(F)F)n3nc(-c4ccc(Cl)cc4)cc3n2)cc1OC,-9.1%,.,-19.7%,3.9%,-8.1%,.
CCOC(=O)c1ccc(NC(=O)c2cn(-c3ccccc3)nc2-c2ccc(C)cc2)cc1,?,.,-13.2%,8.91µM*,-8.0%,.
COCCNC(=O)C1(C)CCCN(C(=O)c2ccc(C(=O)OC)cc2)C1 (centres undefined),.,-9.3%,.,.,.,.
Cc1ccc(/C=C/C(=O)Nc2ccc(N(C)C)cc2)o1,-26.0%,1.8%,8.91µM*,2.8%,-24.6%,-25.7%
Cc1ccc(CNC(=O)c2ccc(Cn3c(=O)c4ccccc4n(CC(=O)Nc4ccc(C)cc4)c3=O)cc2)cc1,-17.2%,.,2.6%,?,-8.3%,.
